# Results: ChEMBL document CHEMBL2218924, “A broad activity screen in support of a chemogenomic map for kinase signalling research and drug discovery” (Biochem J, 2013)
# Experiments:
# [1] = molecular target: High affinity nerve growth factor receptor (Homo sapiens) (UniProt P04629); settings: at 1 µM
# [2] = molecular target: High affinity nerve growth factor receptor (Homo sapiens) (UniProt P04629); settings: at 10 µM
# [3] = molecular target: BDNF/NT-3 growth factors receptor (Homo sapiens) (UniProt Q16620); settings: at 1 µM
# [4] = molecular target: T1, Tyrosine-protein kinase Tec (Homo sapiens) (UniProt P42680); settings: at 1 µM
# T1 sequence (whole entry): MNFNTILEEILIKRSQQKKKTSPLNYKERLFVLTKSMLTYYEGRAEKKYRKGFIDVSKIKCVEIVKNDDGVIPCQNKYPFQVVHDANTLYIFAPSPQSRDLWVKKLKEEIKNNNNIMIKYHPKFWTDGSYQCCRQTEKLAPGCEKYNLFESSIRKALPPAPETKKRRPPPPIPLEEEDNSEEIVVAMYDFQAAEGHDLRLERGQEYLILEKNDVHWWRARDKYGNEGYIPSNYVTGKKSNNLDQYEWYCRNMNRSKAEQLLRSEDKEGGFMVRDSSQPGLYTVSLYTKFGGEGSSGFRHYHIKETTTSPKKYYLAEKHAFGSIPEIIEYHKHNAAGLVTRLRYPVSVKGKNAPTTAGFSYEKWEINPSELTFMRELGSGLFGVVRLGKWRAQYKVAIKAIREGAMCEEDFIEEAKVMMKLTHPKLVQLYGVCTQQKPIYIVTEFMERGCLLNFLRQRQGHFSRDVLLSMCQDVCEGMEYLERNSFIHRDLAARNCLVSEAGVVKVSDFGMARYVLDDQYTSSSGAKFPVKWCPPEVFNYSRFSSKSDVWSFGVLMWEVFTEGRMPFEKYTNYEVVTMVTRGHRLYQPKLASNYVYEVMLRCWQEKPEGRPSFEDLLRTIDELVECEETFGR
# [5] = molecular target: T1, Tyrosine-protein kinase Tec (Homo sapiens); settings: at 10 µM
# [6] = molecular target: T2, Testis-specific serine/threonine-protein kinase 2 (Homo sapiens) (UniProt Q96PF2); settings: at 10 µM
# T2 sequence (whole entry): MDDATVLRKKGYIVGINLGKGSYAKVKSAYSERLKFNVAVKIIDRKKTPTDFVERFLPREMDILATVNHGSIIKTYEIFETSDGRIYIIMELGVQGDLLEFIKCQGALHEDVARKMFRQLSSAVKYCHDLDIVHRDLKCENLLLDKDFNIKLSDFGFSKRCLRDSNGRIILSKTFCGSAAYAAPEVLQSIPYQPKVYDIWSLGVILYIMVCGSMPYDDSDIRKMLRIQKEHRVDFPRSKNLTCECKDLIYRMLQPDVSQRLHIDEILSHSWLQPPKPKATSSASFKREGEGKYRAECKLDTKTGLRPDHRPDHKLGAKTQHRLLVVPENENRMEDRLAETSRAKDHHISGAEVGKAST
# [7] = molecular target: Angiopoietin-1 receptor (Homo sapiens) (UniProt Q02763); settings: at 1 µM
# [8] = molecular target: Angiopoietin-1 receptor (Homo sapiens) (UniProt Q02763); settings: at 10 µM
# [9] = molecular target: T3, Testis-specific serine/threonine-protein kinase 1 (Homo sapiens) (UniProt Q9BXA7); settings: at 10 µM
# T3 sequence (whole entry): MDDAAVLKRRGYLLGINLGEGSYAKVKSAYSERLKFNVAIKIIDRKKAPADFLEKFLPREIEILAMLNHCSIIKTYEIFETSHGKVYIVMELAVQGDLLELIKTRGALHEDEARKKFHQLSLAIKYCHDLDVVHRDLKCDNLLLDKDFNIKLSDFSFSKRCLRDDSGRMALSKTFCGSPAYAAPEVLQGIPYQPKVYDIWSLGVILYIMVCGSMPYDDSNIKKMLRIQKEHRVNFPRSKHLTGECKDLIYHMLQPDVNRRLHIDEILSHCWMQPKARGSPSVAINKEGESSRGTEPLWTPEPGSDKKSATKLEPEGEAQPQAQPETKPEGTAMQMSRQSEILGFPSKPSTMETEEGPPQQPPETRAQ
# [10] = molecular target: T3, Testis-specific serine/threonine-protein kinase 1 (Homo sapiens); settings: at 1 µM
# High affinity nerve growth factor receptor (Homo sapiens), sequence (P04629 33-796 limits assumed): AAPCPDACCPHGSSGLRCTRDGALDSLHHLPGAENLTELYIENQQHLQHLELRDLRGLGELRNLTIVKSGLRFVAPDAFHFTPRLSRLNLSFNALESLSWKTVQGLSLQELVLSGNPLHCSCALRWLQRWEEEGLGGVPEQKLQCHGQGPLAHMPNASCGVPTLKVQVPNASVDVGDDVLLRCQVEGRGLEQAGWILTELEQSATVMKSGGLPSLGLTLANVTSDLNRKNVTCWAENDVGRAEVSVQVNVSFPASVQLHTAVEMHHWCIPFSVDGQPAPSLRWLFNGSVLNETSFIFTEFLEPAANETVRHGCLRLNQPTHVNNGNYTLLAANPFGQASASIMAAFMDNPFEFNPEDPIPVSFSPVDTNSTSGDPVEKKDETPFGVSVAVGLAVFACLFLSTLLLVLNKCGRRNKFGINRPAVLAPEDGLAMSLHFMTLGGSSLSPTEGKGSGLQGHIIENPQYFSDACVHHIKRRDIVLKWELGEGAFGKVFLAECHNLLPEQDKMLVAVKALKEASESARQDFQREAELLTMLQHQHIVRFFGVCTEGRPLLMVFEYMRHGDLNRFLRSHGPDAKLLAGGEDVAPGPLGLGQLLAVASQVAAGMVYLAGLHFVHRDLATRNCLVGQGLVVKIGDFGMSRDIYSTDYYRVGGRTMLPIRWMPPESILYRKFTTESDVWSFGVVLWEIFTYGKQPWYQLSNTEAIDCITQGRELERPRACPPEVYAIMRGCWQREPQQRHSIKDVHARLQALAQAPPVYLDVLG
# Angiopoietin-1 receptor (Homo sapiens), sequence (Q02763 whole entry): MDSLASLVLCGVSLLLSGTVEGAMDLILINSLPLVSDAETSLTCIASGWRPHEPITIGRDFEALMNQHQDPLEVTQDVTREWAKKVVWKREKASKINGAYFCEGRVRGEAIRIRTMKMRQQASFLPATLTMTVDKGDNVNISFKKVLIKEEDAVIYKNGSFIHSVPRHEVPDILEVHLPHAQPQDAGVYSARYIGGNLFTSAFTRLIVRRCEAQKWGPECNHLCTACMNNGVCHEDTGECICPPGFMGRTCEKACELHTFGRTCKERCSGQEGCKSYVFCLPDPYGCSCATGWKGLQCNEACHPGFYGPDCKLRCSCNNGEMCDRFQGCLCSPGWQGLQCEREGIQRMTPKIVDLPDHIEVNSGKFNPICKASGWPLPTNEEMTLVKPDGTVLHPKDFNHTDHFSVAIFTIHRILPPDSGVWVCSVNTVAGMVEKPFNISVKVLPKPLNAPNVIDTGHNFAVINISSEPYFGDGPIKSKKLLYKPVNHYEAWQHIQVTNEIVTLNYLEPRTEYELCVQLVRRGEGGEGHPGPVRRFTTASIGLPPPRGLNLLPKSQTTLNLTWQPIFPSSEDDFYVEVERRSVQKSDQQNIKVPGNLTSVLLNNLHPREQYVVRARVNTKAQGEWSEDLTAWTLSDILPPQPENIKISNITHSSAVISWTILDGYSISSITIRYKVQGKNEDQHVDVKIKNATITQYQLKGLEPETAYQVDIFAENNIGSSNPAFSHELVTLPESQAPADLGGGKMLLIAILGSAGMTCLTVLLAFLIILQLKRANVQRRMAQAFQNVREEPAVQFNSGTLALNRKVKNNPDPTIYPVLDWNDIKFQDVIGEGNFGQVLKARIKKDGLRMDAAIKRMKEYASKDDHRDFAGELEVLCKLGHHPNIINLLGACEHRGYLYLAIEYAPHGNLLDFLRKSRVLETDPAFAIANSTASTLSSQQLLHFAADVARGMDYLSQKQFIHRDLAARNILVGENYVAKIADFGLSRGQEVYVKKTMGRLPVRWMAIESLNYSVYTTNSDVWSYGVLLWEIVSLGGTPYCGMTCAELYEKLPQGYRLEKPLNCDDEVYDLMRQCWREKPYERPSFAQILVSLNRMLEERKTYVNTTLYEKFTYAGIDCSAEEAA
# BDNF/NT-3 growth factors receptor (Homo sapiens), sequence (Q16620 32-822 limits assumed): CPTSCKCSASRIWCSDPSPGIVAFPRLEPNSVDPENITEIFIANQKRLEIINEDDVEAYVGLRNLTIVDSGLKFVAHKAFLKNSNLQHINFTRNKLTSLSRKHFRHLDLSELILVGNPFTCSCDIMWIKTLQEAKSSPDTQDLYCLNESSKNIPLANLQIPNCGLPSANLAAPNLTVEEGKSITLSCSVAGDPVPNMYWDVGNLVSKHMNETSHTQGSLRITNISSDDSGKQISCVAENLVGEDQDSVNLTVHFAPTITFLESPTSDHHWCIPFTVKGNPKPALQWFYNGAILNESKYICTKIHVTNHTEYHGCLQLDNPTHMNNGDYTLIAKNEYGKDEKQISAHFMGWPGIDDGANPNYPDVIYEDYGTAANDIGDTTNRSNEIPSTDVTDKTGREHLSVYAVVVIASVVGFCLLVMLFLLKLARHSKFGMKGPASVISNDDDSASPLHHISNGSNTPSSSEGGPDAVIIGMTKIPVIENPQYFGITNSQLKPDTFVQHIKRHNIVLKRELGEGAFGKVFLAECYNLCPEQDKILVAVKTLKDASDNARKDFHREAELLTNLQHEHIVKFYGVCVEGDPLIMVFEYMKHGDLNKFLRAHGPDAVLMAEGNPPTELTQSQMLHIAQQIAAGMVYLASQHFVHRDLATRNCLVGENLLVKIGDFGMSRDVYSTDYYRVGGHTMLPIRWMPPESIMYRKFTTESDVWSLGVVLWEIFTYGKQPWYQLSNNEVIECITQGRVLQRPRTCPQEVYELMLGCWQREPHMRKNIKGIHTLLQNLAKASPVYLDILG
smiles,measurement,setting,value
COc1cc2nccc(Oc3ccc(NC(=O)Nc4cc(C)on4)c(Cl)c3)c2cc1OC,residual activity,[1],2%
same,residual activity,[2],0%
same,residual activity,[3],42%
O=S(=O)(c1cccc2cnccc12)N1CCCNCC1,residual activity,[3],83%
COc1ccc(COc2ccc(Cc3cnc(N)nc3N)cc2OC)cc1,residual activity,[4],100%
same,residual activity,[5],81%
same,residual activity,[1],49%
same,residual activity,[2],4%
same,residual activity,[3],55%
O=C1NC(=O)c2c1c1c3ccccc3[nH]c1n1cncc21,residual activity,[6],85%
same,residual activity,[4],70%
same,residual activity,[5],65%
same,residual activity,[7],98%
same,residual activity,[8],79%
same,residual activity,[1],21%
same,residual activity,[2],9%
same,residual activity,[3],48%
O=C(c1cc2cc(O)ccc2[nH]1)c1cc2cc(O)ccc2[nH]1,residual activity,[9],56%
same,residual activity,[6],65%
same,residual activity,[4],58%
same,residual activity,[5],21%
same,residual activity,[7],67%
same,residual activity,[8],75%
same,residual activity,[1],13%
same,residual activity,[2],1%
same,residual activity,[3],56%
CCN1/C(=C/C(C)=O)Sc2ccc(OC)cc21,residual activity,[6],75%
O=C(c1ccccc1)c1ccc(N2CCOCC2)cc1O,residual activity,[6],99%
same,residual activity,[4],96%
same,residual activity,[5],77%
same,residual activity,[8],80%
same,residual activity,[1],76%
same,residual activity,[2],71%
same,residual activity,[3],131%
O=C1Cc2c([nH]c3ccc([N+](=O)[O-])cc23)-c2ccccc2N1,residual activity,[4],79%
same,residual activity,[5],72%
same,residual activity,[1],72%
same,residual activity,[2],63%
NC(=O)c1ccc(-c2nc(-c3ccc4c(c3)OCCO4)c(-c3ccccn3)[nH]2)cc1,residual activity,[6],63%
same,residual activity,[4],96%
same,residual activity,[5],91%
same,residual activity,[8],72%
same,residual activity,[1],95%
same,residual activity,[2],82%
same,residual activity,[3],96%
O=C1Nc2ccccc2/C1=C\c1c(Cl)[nH]c2ccccc12,residual activity,[10],81%
same,residual activity,[6],78%
same,residual activity,[8],47%
same,residual activity,[1],85%
same,residual activity,[2],34%
same,residual activity,[3],87%
COc1ccc(CNC(=O)Nc2ncc([N+](=O)[O-])s2)cc1,residual activity,[4],102%
O=c1c(-c2ccc(F)cc2)c(-c2ccncc2)[nH]n1-c1ccc(Cl)cc1,residual activity,[9],78%
same,residual activity,[8],75%
